Screens: PubChem BioAssay, several laboratories
Sampled rows, rich in hits. Any-hit rate of the full collection: about 2.6%.
Peg3 promoter: inhibitors of Peg3 promoter | HeLa PEG-Prom luciferase reporter, luminescence, overnight | AID 588405 | 360,000 compounds, 1.7% hits | inhibition, % at 20 µM;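 active = inhibition of at least 50% at 20 µM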
Shn3 3UTR inh: reduces Shn3 3'UTR luciferase signal in osteoblasts; Clone20 osteoblast Shn3 3'UTR firefly luciferase, 24 h; inhibition, % at 12.5 µM; 360,000 compounds, 0.52% hits;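 active = mean inhibition of at least 75% with every replicate also reaching 75%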
CF NFkB block: blocks PAF-induced NF-kB reporter in cystic fibrosis cells; KKLEB NF-kB-GFP reporter, GFP fluorescence overnight; 360,000 compounds, 0.86% hits; inhibition, % at 5 µM;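 active = at least 50% inhibition at 5 µM, scaled per plate between neutral and stimulator controls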;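 note: PAF is a Pseudomonas aeruginosa culture filtrate used as stimulus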
KKLEB cytotox: counter-screen for CF NF-kB inhibitors: cytotoxicity; 360,000 compounds, 0.36% hits; activity change (cytotoxicity), % at 5 µM; KKLEB CF airway cells viability, ATPlite luminescence, overnight; hits give low values; cells stimulated with P. aeruginosa culture filtrate;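 active = corrected activity change at or below -50% at 5 µM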
HIF-2a block: inhibitors of HIF-2a; AID 624352; inhibition, % at 18.8 µM; 786-0 RCC cells HIF-2a reporter, luciferase luminescence, overnight; 360,000 compounds, 0.72% hits;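 active = inhibition of the luminescence signal of 40% or more relative to plate controls, in a single-dose primary screen at 18.75 µM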
Mdm2 MdmX conf: Mdm2/MdmX (human) interaction inhibition, confirmed; shares compounds with HIF-2a block; SaOS-2 split-luciferase Mdm2/MdmX complementation, luminescence; inhibition, % at 8 µM; 740 compounds, 99% hits; AID 504601;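 active = mean inhibition of the luminescence signal across two replicates at or above 26 percent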
HIF-2a inh conf: confirmation of HIF-2a inhibitors; shares compounds with HIF-2a block; 786-0 RCC cells, HIF-2a luciferase reporter luminescence, overnight; inhibition, % at 18.8 µM; 1,800 compounds, 56% hits; AID 651580;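 active = mean inhibition across four replicates of at least 40 percent at the single tested concentration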
HIF-1a counter: counter-screen for HIF-2a inhibitors: HIF-1a inhibition in MiaPaCa-2 cells | shares compounds with HIF-2a block | MiaPaCa-2 HIF-1a luciferase reporter, desferoxamine, overnight | inhibition, % at 18.8 µM | 1,800 compounds, 72% hits | AID 651589;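 active = mean inhibition of the reporter signal across four replicates at the single tested dose of 50% or more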
Of the large screens only hits and unclear results are named; the others gave an inactive call (follow-up assays come after a bar, where shown).

CSc1ccc(/C=N/Nc2cccc(C(=O)O)c2)cc1	Peg3 promoter 68, HIF-2a block 71 | HIF-2a inh conf 85 | HIF-1a counter inactive
Cc1ccc(-n2ncc3c2CCCC3NC(=O)CSc2ccccn2)cc1C (stereo unspecified)	none
CN(c1ccccc1)S(=O)(=O)c1ccc(NC(=O)c2nc(S(C)(=O)=O)ncc2Cl)cc1	Peg3 promoter 111, Shn3 3UTR inh 99, CF NFkB block 108, HIF-2a block 65 | Mdm2 MdmX conf 103 | HIF-2a inh conf 99 | HIF-1a counter 94
CC1(C)Cc2c(sc(NC(=O)COc3cccc4ccccc34)c2C#N)C(C)(C)N1	Peg3 promoter 90, HIF-2a block 49 | Mdm2 MdmX conf 103 | HIF-2a inh conf inactive | HIF-1a counter 53
[2H]C(CCOS(N)(=O)=O)c1ccc(C(C)(C)C)cc1 (stereo unspecified)	Peg3 promoter 59, HIF-2a block 57 | HIF-2a inh conf 63 | HIF-1a counter inactive
COc1ccc(-c2cc(=O)oc3c(C)c(OCC(=O)N(C)C)ccc23)cc1	none
COc1ccc(C)cc1NC(=O)C1CCN(S(=O)(=O)c2cccs2)CC1	none
CN1CC2=Cc3ccccc3OC23Oc2ccccc2C=C3C1	Peg3 promoter 69, HIF-2a block 92 | HIF-2a inh conf inactive | HIF-1a counter 79
O=C(C[C@H]1C/C=C\C[C@@H](Cc2ccc(F)cc2)C(=O)O[C@@H](c2ccccc2)CNC1=O)N[C@@H](CO)Cc1ccccc1	none
COC(=O)c1ccccc1NC(=O)CSc1nc(Nc2ccccc2)nc(N2CCOCC2)n1	HIF-2a block 41 | HIF-2a inh conf inactive | HIF-1a counter 70
COC(=O)c1ccc(NC(=O)c2nc(S(=O)(=O)Cc3cccc(C)c3)ncc2Cl)cc1	Peg3 promoter 99, Shn3 3UTR inh 95, CF NFkB block 85, KKLEB cytotox -101, HIF-2a block 92 | Mdm2 MdmX conf 103 | HIF-2a inh conf 75 | HIF-1a counter 94
CC1=CC(C)(C)Nc2ccc(OC(=O)c3cccnc3)cc21	Peg3 promoter 56.5, HIF-2a block 75.0 | HIF-2a inh conf 86.5 | HIF-1a counter 94.1
COc1cc([N+](=O)[O-])ccc1NC(=O)c1cccc(NC(=O)C(C)C)c1	none
COc1ccc(-c2sc3ccccc3c2C#CCCO)cc1	none
CCC(C(=O)NCc1ccco1)n1nc(C)c2c(C)n(-c3ccccc3)nc2c1=O (stereo unspecified)	none
COc1cc(NC(=O)c2n[nH]c(=O)c3ccccc23)cc(OC)c1	none
Clc1nc(Cl)nc(N(c2ccccc2)c2ccccc2)n1	none
CCc1ccc(N2C=C(C(=O)OC)C(c3ccc(OC)cc3)C(C#N)=C2N)cc1 (stereo unspecified)	HIF-2a block 53 (no result: Peg3 promoter, Shn3 3UTR inh, CF NFkB block, KKLEB cytotox) | HIF-2a inh conf 74 | HIF-1a counter 99
COc1cc(C=O)ccc1Oc1nc(Nc2ccc(F)cc2F)nc(N2CCOCC2)n1	none
Cc1ccc(S(=O)(=O)N2CCOCC2)cc1NC(=O)CN1CCN(c2ccc(O)cc2)CC1	HIF-2a block 46 | HIF-2a inh conf 44 | HIF-1a counter 98
COc1ccc(C(CNC(=O)c2ccc(OCc3c(C)noc3C)cc2)N2CCCC2)cc1 (stereo unspecified)	none
COc1ccc(C)c2sc(N(CCCN(C)C)C(=O)c3ccc(S(=O)(=O)N4CCc5ccccc5C4)cc3)nc12	Peg3 promoter 102, Shn3 3UTR inh 92, CF NFkB block 75, KKLEB cytotox -84, HIF-2a block 85 | HIF-2a inh conf inactive | HIF-1a counter 97
CCN(CC)CCNC(=O)C(Cl)=C1C(Cl)=C(Cl)C(Cl)=C1Cl	Peg3 promoter 97.4, HIF-2a block 66.6 | HIF-2a inh conf inactive | HIF-1a counter 60.6
COc1ccc(C2CC(c3cccs3)=NN2C(=O)CCl)cc1OC (stereo unspecified)	Peg3 promoter 103 | Mdm2 MdmX conf 96
